Activity calls are given as the source filed them. The call rests on the fitted dose curve; in most records, active means well fitted curve in the direction sought with a large enough effect in the repeat runs; inconclusive means weak or mixed curves; inactive means flat fitted curve, though single readings scatter.

The test can be described thus: qHTS assay to test for compound auto fluorescence at 590 nm (red) in HepG2 cell free culture (AID 720684). As to conditions: cell-free medium autofluorescence, red 540/590 nm; series mostly up to 91.3 µM. The source says:
U.S. Tox21 Program National Center for Advancing Translational Sciences [NCATS] NIH Chemical Genomics Center [NCGC] U.S. Environmental Protection Agency [EPA] National Institutes of Environmental Health Sciences [NIEHS] National Toxicology Program [NTP] U.S. Food and Drug Administration [FDA] Tox21 Assay Overview: Compound auto fluorescence often interferes with screening of the compound library against various biological targets and signaling pathways. Some of these compounds may have fluorophoric properties. Such properties may interfere with the assay outputs resulting in false positives and/or negatives. To decrease such complications and ensure the compound activities are relevant in terms of biological response, the Tox21 10K compound library was screened for auto fluorescence. From the fluorophores used as reporter signals in our screening assays, the auto fluorescence equivalencies of compounds against three fluorophores have been evaluated: Triamterene, Fluorescein and Rose Bengal sodium for blue, green and red fluorescence, respectively. The fluorescence intensities were measured using Excitation/Emission wavelengths at 405/460nm, 485/535nm and 540/590nm for blue, green and red labels, respectively. This assay includes the red fluorescence data.
Tox21 Assay Protocol Summary: 5 uL of culture medium (MEM containing 10% FBS) per well was dispensed into black wall/clear bottom 1536-well plates using a Multidrop Combi Dispenser (ThermoFisher Scientific, Waltham, MA). After 23 nL compound or DMSO vehicle was transferred into assay plate by a pintool work station (Kalypsys, San Diego, CA), fluorescence intensities in the assay plates were measured by an Envision (PerkinElmer, Shelton, CT) plate reader using three labels for measuring blue, green and red fluorescence at […] 460, 535 and 590nm respectively.
In the case of `CCCCC(CC)COC(=O)c1ccc(C(=O)OCC(CC)CCCC)c(C(=O)OCC(CC)CCCC)c1` (stereo not given), the compound was classed as inactive.

Consider `CCCCCCOC(=O)c1ccccc1C(=O)OCCCCCC`, for which the compound was classed as inactive. For the compound `CCOCN(C(=O)CCl)c1c(C)cccc1CC`, the outcome was inactive.

As for `c1ccc(-c2cccc(-c3ccccc3)c2)cc1`, the outcome was inactive.

Regarding `c1ccc(P(c2ccccc2)c2ccccc2)cc1`, the call was inactive. Take `O=[N+]([O-])c1c(Cl)c(Cl)c(Cl)c(Cl)c1Cl`: the compound was classed as inactive. For `CCCCOCCOP(=O)(OCCOCCCC)OCCOCCCC` the value was “inactive”; for `Cc1cccc(N)c1N`, “inactive”. Take `C=C(C)C(=O)OCC1CO1` (stereo not given): the outcome was inactive. Regarding `COc1ccc(C(CN(C)C)C2(O)CCCCC2)cc1` (stereo not given), the call was inactive. Turning to `CCC(C)(c1ccc(O)cc1)c1ccc(O)cc1`, the call was inactive. In the case of `N#Cc1cc(Br)c(O)c(Br)c1`, the compound was classed as inactive. For `CCC(CC)Nc1c([N+](=O)[O-])cc(C)c(C)c1[N+](=O)[O-]` the value was “inactive”; for `CCOC(=O)C(C)OC(=O)c1cc(Oc2ccc(C(F)(F)F)cc2Cl)ccc1[N+](=O)[O-]` (stereo not given), “inactive”; for `c1ccc(NNc2ccccc2)cc1`, “inactive”. For `CCN(CC)C(=O)SCc1ccc(Cl)cc1` the value was “inactive”; for `Nc1c(Cl)cc([N+](=O)[O-])cc1Cl`, “inactive”; for `S=C1NCCN1`, “inactive”. In the case of `Oc1cc(Cl)c(Cl)cc1Cl` it was “inactive”.

`O=C1C=CC(=O)C=C1`: the compound was called inactive. For `Oc1ccc(-c2ccccc2)cc1` the value was “inactive”.

On to `O=C(O)C(F)(F)C(F)(F)C(F)(F)C(F)(F)C(F)(F)C(F)(F)C(F)(F)F`, for which the outcome was inactive. For `CCOc1cc(Oc2ccc(C(F)(F)F)cc2Cl)ccc1[N+](=O)[O-]` the value was “inactive”; for `O=[N+]([O-])c1ccc(O)c([N+](=O)[O-])c1`, “inactive”; for `Nc1ccc(-c2ccccc2)cc1`, “inactive”. With `CNC(=O)Oc1cccc2c1OC(C)(C)O2`, the compound was classed as inactive. For `CCOP(=S)(OCC)O/N=C(\C#N)c1ccccc1`, the compound was classed as inactive. For `COP(=O)(OC)OC`, the outcome was inactive. For `Nc1cccnc1`, the outcome was inactive. `CCCCN(CC)c1c([N+](=O)[O-])cc(C(F)(F)F)cc1[N+](=O)[O-]`: the compound was called inactive. For `Clc1nc(Cl)nc(Cl)n1`, the call was inactive. In the case of `N#CC(Br)Br`, the compound was classed as inactive. With `Cc1ccc(OP(=O)(Oc2ccc(C)cc2)Oc2ccc(C)cc2)cc1`, the result was inactive. Take `CCN(N=O)C(N)=O`: the compound was classed as inactive.

On to `CCCCN(CCCC)N=O`, for which the call was inactive. For the compound `Oc1cc(Cl)ccc1Oc1ccc(Cl)cc1Cl`, the call was inactive. As to `CCOC(=S)S`, the outcome was inactive. Regarding `CCC(C)(C)c1ccc(O)cc1`, the compound was called inactive. On to `CCC(=O)O[C@H]1CC[C@H]2[C@@H]3CCC4=CC(=O)CC[C@]4(C)[C@H]3CC[C@]12C`, for which the compound was classed as inactive. Regarding `C#CCOS(=O)OC1CCCCC1Oc1ccc(C(C)(C)C)cc1` (stereo not given), the compound was classed as inactive.

Source of the values: PubChem BioAssay (Tox21).
